In PubChem BioAssay (EPA / NIEHS):
“And” between values parts separate entries of the source, which are not always exact repeats. Identical values can stand only once. Results filed as inconclusive are left out. Some compounds were tested as several samples or in several runs, with calls that do not always agree. The source made the active and inactive calls. The calls were made as follows, unless noted: active = hit-call score of the fitted dose curve at least 0.9, where 1 is the maximum; inactive = score below 0.9.

Key:
[1] = read-out: Monocyte Chemoattractant Protein-1 (MCP1), CCL2 (gene 6347); test: BSK_SAg_MCP1: BioMAP Diversity Plus: SAg Assay for Monocyte Chemoattractant Protein-1 (MCP1) Biomarker Activity (AID 2283090); conditions: primary human HUVEC with PBMC; actives raise or lower the signal
Outline: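 Values derive from bidirectional fitting of ELISA-measured MCP1 against DMSO controls. Readings were taken 24 h after dosing human vascular endothelial cells co-cultured with peripheral blood mononuclear cells under superantigen stimulation.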

[2] = read-out: E-selectin (Homo sapiens) (UniProt P16581); test: BSK_SAg_Eselectin: BioMAP Diversity Plus: SAg Assay for Eselectin Biomarker Activity (AID 2283091); conditions: primary human HUVEC with PBMC; actives raise or lower the signal
Outline: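 Endpoint values derive from bidirectional fitting relative to DMSO, using ELISA-measured E-selectin in a human vascular co-culture (umbilical vein endothelium plus PBMC) sampled 24 h after dosing.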

[3] = read-out: Monokine induced gamma interferon (MIG), CXCL9 (gene 4283); test: BSK_SAg_MIG: BioMAP Diversity Plus: SAg Assay for Monokine induced gamma interferon (MIG) Biomarker Activity (AID 2283092); conditions: primary human HUVEC with PBMC; actives raise or lower the signal
Outline: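 Endothelial cells and PBMC were co-cultured, exposed to test chemicals, and sampled 24 h later. MIG was measured by ELISA, and responses were fitted in both directions relative to DMSO.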

[4] = BSK_SAg_PBMCCytotoxicity: PBMC Cytotoxicity Assessment in the BioMAP Diversity Plus: SAg Assay (AID 2283093); conditions: primary human HUVEC with PBMC;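 also: PBMC viability measured as Alamar Blue reduction fluorescence at 546/580 nm; fitted both ways against DMSO so a hit may be loss or gain of signal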;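 as to AC50: PBMC superantigen activated with SEB plus TSST-1 one hour after compound addition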
Outline: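 Alamar Blue reduction (6 h, 546/580 nm) reports PBMC cytotoxicity after 90 h superantigen activation (SEB, TSST-1; 20 ng/mL final each) with 1 h compound pre-treatment. Gain or loss of signal fitted versus DMSO.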

[5] = read-out: Interleukin-8 (IL8), CXCL8 (gene 3576); test: BSK_SAg_IL8: BioMAP Diversity Plus: SAg Assay for Interleukin-8 (IL8) Biomarker Activity (AID 2283094); conditions: primary human HUVEC with PBMC; actives raise or lower the signal
Outline: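 ELISA readout of IL-8 from a superantigen-activated endothelial/PBMC primary human co-culture, taken 24 h post-dosing and fitted in both directions against DMSO; parallel SRB total-protein staining flags overt cytotoxicity.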

[6] = BSK_SAg_Proliferation: Cell Proliferation Assessment in the BioMAP Diversity Plus: SAg Assay (AID 2283095); conditions: primary human HUVEC with PBMC;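 also: relative cell number as total protein by SRB absorbance in sub-confluent culture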
Outline: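 Relative cell number in the endothelial cell/PBMC co-culture was quantified at 96 h by SRB staining (0.1% SRB, 10% TCA fixation, read at 560 nm). Curves were fitted in both directions relative to DMSO baseline.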

[7] = BSK_SAg_SRB: Viability Assessment in the BioMAP Diversity Plus: SAg Assay (AID 2283096); conditions: primary human HUVEC with PBMC;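 also: cells read one day after compound addition; hits may be either gain or loss of signal compared with DMSO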
Outline: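 This overt-cytotoxicity endpoint quantifies protein in human endothelial/PBMC co-cultures at 24 h using SRB absorbance (560 nm) after trichloroacetic acid fixation. Values reflect signal change from the DMSO negative control, fitted bidirectionally.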

[8] = target: human Caspase 5 (CASP5), CASP5 (gene 838) (UniProt P51878); test: NVS_ENZ_hCASP5: NovaScreen (NVS) Enzymatic Assay for human Caspase 5 (CASP5) (AID 2283137; active = hit-call score of the fitted dose curve at least 0.9, where 1 is the maximum)
Sequence of human Caspase 5 (CASP5), CASP5 (gene 838) (P51878 whole entry, looked up): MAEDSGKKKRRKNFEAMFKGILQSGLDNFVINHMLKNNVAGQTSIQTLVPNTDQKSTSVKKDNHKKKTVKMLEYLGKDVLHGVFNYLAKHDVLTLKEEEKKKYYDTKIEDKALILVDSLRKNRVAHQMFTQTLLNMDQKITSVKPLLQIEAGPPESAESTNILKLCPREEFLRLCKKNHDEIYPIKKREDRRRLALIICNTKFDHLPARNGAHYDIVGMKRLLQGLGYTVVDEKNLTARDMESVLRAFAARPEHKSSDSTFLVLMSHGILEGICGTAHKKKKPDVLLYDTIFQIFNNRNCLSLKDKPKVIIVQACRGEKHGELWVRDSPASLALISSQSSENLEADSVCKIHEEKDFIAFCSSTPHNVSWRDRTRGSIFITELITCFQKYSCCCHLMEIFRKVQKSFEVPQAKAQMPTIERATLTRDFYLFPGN
Outline: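 Loss of fluorescent signal versus DMSO scored for E. coli-derived human CASP5 cleaving a fluorescent substrate, 2 h post-dosing; compounds first tested at 25 uM in duplicate, hits rerun in concentration series with 50 uM top concentration.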

[9] = target: human Beta-secretase (BACE), BACE1 (gene 23621) (UniProt P56817); test: NVS_ENZ_hBACE: NovaScreen (NVS) Enzymatic Assay for human Beta-secretase (BACE) (AID 2283140; active = hit-call score of the fitted dose curve at least 0.9, where 1 is the maximum;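 also: hits are inhibitors that reduce fluorescent substrate signal versus DMSO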)
Sequence of human Beta-secretase (BACE), BACE1 (gene 23621) (P56817 whole entry, looked up): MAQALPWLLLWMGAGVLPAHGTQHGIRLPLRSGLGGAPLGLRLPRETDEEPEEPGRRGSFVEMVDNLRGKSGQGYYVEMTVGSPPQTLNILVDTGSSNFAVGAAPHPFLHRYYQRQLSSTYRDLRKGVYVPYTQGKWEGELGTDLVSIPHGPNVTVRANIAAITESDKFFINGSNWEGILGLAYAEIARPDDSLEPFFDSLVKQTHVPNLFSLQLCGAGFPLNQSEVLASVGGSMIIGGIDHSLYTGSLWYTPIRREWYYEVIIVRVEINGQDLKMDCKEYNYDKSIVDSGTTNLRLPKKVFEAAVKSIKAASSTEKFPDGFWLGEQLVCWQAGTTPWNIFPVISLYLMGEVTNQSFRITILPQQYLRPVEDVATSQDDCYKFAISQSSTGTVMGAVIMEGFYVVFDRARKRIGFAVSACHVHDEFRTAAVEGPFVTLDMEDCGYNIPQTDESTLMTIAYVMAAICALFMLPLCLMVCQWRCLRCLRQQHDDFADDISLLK
Outline: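 Enzyme from SF9 cells was incubated 1 hour with compound and fluorogenic substrate, activity read by fluorescence. Single-concentration duplicates at 25 uM preceded concentration-response follow-up; fitting relative to DMSO baseline.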

[10] = target: human CYP19A1, CYP19A1 (gene 1588) (UniProt P11511); test: NVS_ADME_hCYP19A1: NovaScreen (NVS) CYP450-related Enzyme Activity (ADME) Assay for human CYP19A1 (AID 2283098; active = hit-call score of the fitted dose curve at least 0.9, where 1 is the maximum;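 as to AC50: potency for inhibitors seen as loss of fluorescent enzyme signal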)
Sequence of human CYP19A1, CYP19A1 (gene 1588) (P11511 whole entry, looked up): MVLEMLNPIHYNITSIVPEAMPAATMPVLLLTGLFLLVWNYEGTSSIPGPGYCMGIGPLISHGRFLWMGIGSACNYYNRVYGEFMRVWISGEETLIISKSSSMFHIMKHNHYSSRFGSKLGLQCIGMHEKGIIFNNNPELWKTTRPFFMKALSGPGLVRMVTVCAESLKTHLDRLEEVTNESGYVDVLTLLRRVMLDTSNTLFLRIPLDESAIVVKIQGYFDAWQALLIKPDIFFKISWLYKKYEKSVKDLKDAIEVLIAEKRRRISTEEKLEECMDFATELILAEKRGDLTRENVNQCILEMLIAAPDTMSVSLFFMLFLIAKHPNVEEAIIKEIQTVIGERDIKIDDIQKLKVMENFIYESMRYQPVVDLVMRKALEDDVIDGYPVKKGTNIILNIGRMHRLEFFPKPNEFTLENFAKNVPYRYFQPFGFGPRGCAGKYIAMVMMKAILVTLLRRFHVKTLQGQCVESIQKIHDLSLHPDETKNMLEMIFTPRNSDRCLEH
Outline: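 Compounds were first screened at 10 uM in duplicate against purified enzyme, with a fluorogenic substrate and fluorescence intensity detection after 0.5 h. Inhibition appears as reduced signal against acetonitrile control.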

[11] = target: human Ephrin type-A Receptor 1 (EphA1), EPHA1 (gene 2041) (UniProt P21709); test: NVS_ENZ_hEphA1: NovaScreen (NVS) Enzymatic Assay for human Ephrin type-A Receptor 1 (EphA1) (AID 2283158; active = hit-call score of the fitted dose curve at least 0.9, where 1 is the maximum;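 also: activity is signal loss versus DMSO meaning EphA1 kinase inhibition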)
Sequence of human Ephrin type-A Receptor 1 (EphA1), EPHA1 (gene 2041) (P21709 whole entry, looked up): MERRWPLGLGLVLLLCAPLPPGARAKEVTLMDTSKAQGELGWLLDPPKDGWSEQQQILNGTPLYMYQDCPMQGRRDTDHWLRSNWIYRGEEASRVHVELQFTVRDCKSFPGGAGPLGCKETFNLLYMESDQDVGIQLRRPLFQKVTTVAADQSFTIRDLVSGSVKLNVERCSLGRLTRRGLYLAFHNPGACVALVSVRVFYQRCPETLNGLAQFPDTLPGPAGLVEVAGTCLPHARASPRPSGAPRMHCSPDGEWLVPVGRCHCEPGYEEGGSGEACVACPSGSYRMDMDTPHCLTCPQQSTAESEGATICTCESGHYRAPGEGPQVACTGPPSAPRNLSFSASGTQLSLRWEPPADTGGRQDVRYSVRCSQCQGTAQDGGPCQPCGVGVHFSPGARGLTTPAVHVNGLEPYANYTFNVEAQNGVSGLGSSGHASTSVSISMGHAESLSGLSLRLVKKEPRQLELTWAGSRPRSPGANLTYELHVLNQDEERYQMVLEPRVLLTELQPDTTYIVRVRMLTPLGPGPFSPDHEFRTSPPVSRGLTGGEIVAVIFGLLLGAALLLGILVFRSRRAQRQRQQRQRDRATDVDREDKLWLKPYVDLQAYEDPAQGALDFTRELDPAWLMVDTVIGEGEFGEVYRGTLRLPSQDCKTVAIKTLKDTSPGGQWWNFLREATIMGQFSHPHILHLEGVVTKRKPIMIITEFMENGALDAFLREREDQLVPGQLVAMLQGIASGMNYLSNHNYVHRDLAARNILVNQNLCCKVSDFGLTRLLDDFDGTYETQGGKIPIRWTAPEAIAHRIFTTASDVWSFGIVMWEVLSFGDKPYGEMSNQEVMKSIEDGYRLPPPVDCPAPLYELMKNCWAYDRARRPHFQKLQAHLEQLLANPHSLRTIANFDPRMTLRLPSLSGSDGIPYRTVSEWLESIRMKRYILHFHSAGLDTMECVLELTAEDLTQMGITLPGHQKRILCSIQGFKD
Outline: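 Here the EphA1 protein is recombinant and the substrate fluorescent, with electrophoretic separation before fluorescence detection at 1 hour. Signal loss against DMSO defines activity; plate controls included; follow-up concentration series reach 50 uM.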

[12] = target: Cytochrome P450 2C19 (Homo sapiens) (UniProt P33261); test: NVS_ADME_hCYP2C19: NovaScreen (NVS) CYP450-related Enzyme Activity (ADME) Assay for human CYP2C19 (AID 2283113; active = hit-call score of the fitted dose curve at least 0.9, where 1 is the maximum;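 also: potency for inhibition seen as loss of fluorescent signal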)
Outline: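 Biochemical CYP2C19 inhibition screen: insect-cell recombinant protein plus fluorescent substrate, 1 h, fluorescence intensity. Acetonitrile defined baseline activity. Single 10 uM concentration in duplicate, with concentration-response follow-up for actives.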

[13] = target: human Dual Specificity Protein Phosphatase 3 (DUSP3), DUSP3 (gene 1845) (UniProt P51452); test: NVS_ENZ_hDUSP3: NovaScreen (NVS) Enzymatic Assay for human Dual Specificity Protein Phosphatase 3 (DUSP3) (AID 2283152; active = hit-call score of the fitted dose curve at least 0.9, where 1 is the maximum;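 also: phosphatase activity of recombinant human DUSP3 on a fluorogenic substrate without cells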)
Sequence of human Dual Specificity Protein Phosphatase 3 (DUSP3), DUSP3 (gene 1845) (P51452 whole entry, looked up): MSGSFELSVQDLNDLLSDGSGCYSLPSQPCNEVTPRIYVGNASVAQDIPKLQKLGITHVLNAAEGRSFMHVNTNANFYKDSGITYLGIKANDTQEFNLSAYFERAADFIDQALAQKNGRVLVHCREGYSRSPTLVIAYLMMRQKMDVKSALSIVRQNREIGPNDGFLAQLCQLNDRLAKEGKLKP
Outline: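 Cell-free fluorescence-intensity enzyme activity assay with recombinant protein and substrate; loss of signal fitted relative to DMSO baseline. Primary screen in duplicate at 25 uM, actives then run in concentration series; measured 0 h after dosing.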

[14] = target: human CYP2A6, CYP2A6 (gene 1548) (UniProt P11509); test: NVS_ADME_hCYP2A6: NovaScreen (NVS) CYP450-related Enzyme Activity (ADME) Assay for human CYP2A6 (AID 2283099; active = hit-call score of the fitted dose curve at least 0.9, where 1 is the maximum)
Sequence of human CYP2A6, CYP2A6 (gene 1548) (P11509 whole entry, looked up): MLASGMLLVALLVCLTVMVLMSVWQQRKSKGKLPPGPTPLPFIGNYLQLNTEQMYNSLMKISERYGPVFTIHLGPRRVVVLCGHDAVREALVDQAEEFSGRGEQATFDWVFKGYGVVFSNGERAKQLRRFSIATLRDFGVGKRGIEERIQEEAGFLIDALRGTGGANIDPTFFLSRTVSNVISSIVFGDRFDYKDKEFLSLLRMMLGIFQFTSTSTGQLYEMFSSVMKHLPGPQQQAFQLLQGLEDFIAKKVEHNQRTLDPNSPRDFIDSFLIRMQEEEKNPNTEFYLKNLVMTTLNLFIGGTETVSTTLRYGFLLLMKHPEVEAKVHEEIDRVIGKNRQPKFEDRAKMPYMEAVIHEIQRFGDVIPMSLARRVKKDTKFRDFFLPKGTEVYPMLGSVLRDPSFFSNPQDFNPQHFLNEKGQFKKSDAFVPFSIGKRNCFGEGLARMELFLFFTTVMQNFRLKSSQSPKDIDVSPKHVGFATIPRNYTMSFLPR
Outline: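 Loss of fluorescence signal relative to acetonitrile vehicle reported CYP2A6 inhibition in a cell-free system using insect-cell-derived enzyme. Readings were taken at 0.5 h; top concentration in follow-up dose series was 20 uM.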

[15] = target: human CYP2B6, CYP2B6 (gene 1555) (UniProt P20813); test: NVS_ADME_hCYP2B6: NovaScreen (NVS) CYP450-related Enzyme Activity (ADME) Assay for human CYP2B6 (AID 2283101; active = hit-call score of the fitted dose curve at least 0.9, where 1 is the maximum)
Sequence of human CYP2B6, CYP2B6 (gene 1555) (P20813 whole entry, looked up): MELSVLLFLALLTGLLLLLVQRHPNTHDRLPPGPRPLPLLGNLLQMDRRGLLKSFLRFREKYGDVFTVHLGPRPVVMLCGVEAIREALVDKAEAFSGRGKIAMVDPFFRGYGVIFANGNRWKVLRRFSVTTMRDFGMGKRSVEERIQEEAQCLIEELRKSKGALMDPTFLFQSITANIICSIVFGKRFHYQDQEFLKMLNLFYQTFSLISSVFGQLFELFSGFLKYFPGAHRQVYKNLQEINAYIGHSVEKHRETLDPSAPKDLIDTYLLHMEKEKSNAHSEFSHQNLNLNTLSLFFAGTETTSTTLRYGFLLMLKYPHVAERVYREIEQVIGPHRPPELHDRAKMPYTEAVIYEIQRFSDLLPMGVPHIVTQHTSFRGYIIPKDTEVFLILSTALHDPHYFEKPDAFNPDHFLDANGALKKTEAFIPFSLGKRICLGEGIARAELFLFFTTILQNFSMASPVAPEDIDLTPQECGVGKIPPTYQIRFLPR
Outline: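 Cell-free recombinant enzyme assay with a fluorogenic substrate; fluorescence intensity read 1 hour after dosing. Loss of signal relative to acetonitrile negative control indicates inhibition. Primary screen run in duplicate at 10 uM, actives then tested in concentration series.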

[16] = target: human CYP1A2, CYP1A2 (gene 1544) (UniProt P05177); test: NVS_ADME_hCYP1A2: NovaScreen (NVS) CYP450-related Enzyme Activity (ADME) Assay for human CYP1A2 (AID 2283102; active = hit-call score of the fitted dose curve at least 0.9, where 1 is the maximum)
Outline: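 Inhibition scored as decrease in fluorescent product versus acetonitrile negative control. Enzyme: insect-cell recombinant human CYP1A2, substrate-specific, cell-free. Reading at 0.5 h; 10 uM duplicate initial screen with positive and negative controls on every plate.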

[17] = target: Cytochrome P450 3A4 (Homo sapiens) (UniProt P08684); test: NVS_ADME_hCYP3A4: NovaScreen (NVS) CYP450-related Enzyme Activity (ADME) Assay for human CYP3A4 (AID 2283110; active = hit-call score of the fitted dose curve at least 0.9, where 1 is the maximum)
Sequence of Cytochrome P450 3A4 (Homo sapiens) (P08684 whole entry, looked up): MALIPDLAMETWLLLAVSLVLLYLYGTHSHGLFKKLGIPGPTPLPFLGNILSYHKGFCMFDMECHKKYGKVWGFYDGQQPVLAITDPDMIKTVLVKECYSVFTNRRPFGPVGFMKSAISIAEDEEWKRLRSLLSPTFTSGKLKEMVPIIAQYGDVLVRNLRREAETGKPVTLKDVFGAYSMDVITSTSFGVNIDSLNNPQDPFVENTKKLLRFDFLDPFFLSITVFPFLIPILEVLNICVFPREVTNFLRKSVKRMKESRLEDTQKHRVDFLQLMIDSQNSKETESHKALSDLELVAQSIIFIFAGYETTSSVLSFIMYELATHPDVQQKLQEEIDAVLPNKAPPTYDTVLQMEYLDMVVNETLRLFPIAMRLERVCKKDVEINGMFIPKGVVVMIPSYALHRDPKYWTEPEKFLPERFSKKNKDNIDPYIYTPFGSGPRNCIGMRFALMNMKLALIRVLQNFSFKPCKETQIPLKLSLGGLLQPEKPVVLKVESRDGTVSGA
Outline: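 Activity is derived from decreased fluorescence intensity relative to acetonitrile, measured 0.33 hour after dosing insect-cell-expressed CYP3A4 in a cell-free format. Screening used 10 uM in duplicate before concentration-response follow-up.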

Measured: AC50

Sequence of E-selectin (Homo sapiens) (P16581 whole entry, looked up): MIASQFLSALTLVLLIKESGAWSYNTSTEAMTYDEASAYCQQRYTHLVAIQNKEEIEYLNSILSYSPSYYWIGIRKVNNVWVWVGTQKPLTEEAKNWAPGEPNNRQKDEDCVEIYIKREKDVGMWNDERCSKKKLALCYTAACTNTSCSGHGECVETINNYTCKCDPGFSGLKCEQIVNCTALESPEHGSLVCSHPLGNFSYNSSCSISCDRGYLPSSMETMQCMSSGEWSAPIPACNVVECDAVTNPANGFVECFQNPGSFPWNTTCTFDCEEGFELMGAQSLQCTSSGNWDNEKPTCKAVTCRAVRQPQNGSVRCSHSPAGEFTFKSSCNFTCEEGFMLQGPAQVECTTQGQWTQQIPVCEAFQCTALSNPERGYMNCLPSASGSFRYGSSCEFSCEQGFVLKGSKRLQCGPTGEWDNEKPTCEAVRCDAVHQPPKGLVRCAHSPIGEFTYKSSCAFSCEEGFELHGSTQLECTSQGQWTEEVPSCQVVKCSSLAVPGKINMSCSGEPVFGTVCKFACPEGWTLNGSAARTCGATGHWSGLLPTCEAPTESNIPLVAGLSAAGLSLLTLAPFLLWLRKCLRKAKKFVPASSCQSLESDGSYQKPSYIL

CC(c1cc(C(C)(C)C)cc(C(C)(C)C)c1O)c1cc(C(C)(C)C)cc(C(C)(C)C)c1O
active: [6] 5.29 µM
inactive: [1] | [2] | [3] | [4] | [5] | [7]

COc1ccc(C(=O)/C(Br)=C\C(=O)O)cc1
active: [1] 20 µM | [2] 7.92 µM and 7.11 µM | [3] 35.2 µM and 34.5 µM | [4] 12 µM and 7.54 µM | [5] 3.97 µM | [6] 6.87 µM and 2.13 µM | [7] 25.9 µM and 31.6 µM | [8] 18.5 µM | [9] 39.1 µM
inactive: [5]

COc1ccc(C(=O)c2ccccc2)c(O)c1
inactive: [1] | [2] | [3] | [4] | [5] | [6] | [7]

CCCCCCCCCCCC(C)=O
inactive: [3] | [7]
active: [1] 31.1 µM | [2] 33.3 µM | [4] 32 µM | [5] 33.8 µM | [6] 34 µM

CCCC(C)C(=O)OCC (stereo not drawn)
inactive: [1] | [2] | [3] | [4] | [5] | [6] | [7]

CCNc1nc(NC(C)(C)C)nc(OC)n1
inactive: [1] | [3] | [4] | [5] | [6] | [7]
active: [2] 8.44 µM

Nc1nc(N)nc(-c2ccccc2)n1
inactive: [1] | [2] | [3] | [4] | [5] | [6] | [7]

O=C(Cl)c1c(Cl)c(Cl)c(C(=O)Cl)c(Cl)c1Cl
inactive: [1] | [2] | [3] | [4] | [5] | [6] | [7]

Nc1ccc(C(=O)O)cc1
inactive: [1] | [2] | [3] | [4] | [5] | [6] | [7]

Oc1ccccc1Cc1ccccc1O
inactive: [1] | [2] | [3] | [4] | [5] | [6] | [7]

C=CC(=O)NCOCCCC
inactive: [1] | [2] | [3] | [4] | [5] | [6] | [7]

Clc1cc(Cl)c(Cl)c(Cl)c1Cl
inactive: [1] | [2] | [3] | [4] | [5] | [6] | [7]

O=C(O)c1ccc2c(c1)C(=O)OC2=O
inactive: [10]

CC(=O)OC(C)c1ccccc1 (stereo not drawn)
inactive: [11]

CCCC(CC)c1ccccc1 (stereo not drawn)
active: [10] 10.4 µM

CC(=O)CC(=O)Nc1ccccc1C
inactive: [11]

c1ccc2sc(SSN3CCOCC3)nc2c1
inactive: [1] | [2] | [3] | [5] | [7]
active: [4] 20 µM | [6] 8.5 µM | [12] 10 nM | [13] 1.39 µM

CCCCC(CC)COS(=O)(=O)O (stereo not drawn)
inactive: [10]

C=C(C)OC(C)=O
inactive: [11]

Nc1cccc(N)n1
inactive: [1] | [2] | [3] | [4] | [5] | [6] | [7] | [11]

O=C(Oc1ccccc1)c1ccccc1C(=O)Oc1ccccc1
inactive: [1] | [2] | [3] | [4] | [5] | [7] | [11]
active: [6] 20 µM

CC(C)CCCCCOC(=O)CS
active: [13] 25 µM
inactive: [1] | [2] | [3] | [4] | [5] | [6] | [7]

CO[Si](CCCS)(OC)OC
active: [8] 25 µM

CCCCCC1=CCCC1=O
inactive: [1] | [2] | [3] | [4] | [5] | [6] | [7] | [11]

C=CC(=O)NC(C)(C)C
inactive: [1] | [2] | [3] | [4] | [5] | [6] | [7]
active: [13] 13.6 µM

COC(OC)(C(=O)c1ccccc1)c1ccccc1
active: [9] 43.1 µM
inactive: [1] | [2] | [3] | [4] | [5] | [6] | [7] | [11]

Cc1ccc([N+](=O)[O-])cc1N
inactive: [1] | [3] | [4] | [5] | [6] | [7] | [16]
active: [2] 5.91 µM | [14] 10 µM | [15] 2.51 µM | [12] 4920 nM

CCOC(=O)/C=C\C(=O)OCC
inactive: [1] | [3] | [4] | [5] | [6] | [7] | [8]
active: [2] 20 µM | [13] 14.7 µM

Oc1c(Cl)cc(Cl)c(Cl)c1Cl
inactive: [17]
active: [1] 31.2 µM | [2] 20 µM | [3] 32.2 µM | [4] 0.0683 µM | [5] 29.9 µM | [6] 20 µM | [7] 20 µM

CC1=C(O)C(=O)C(C)O1 (stereo not drawn)
inactive: [17] | [11]

Nc1ncnc2nc[nH]c12
inactive: [11]
